This is an account of results in ChEMBL document CHEMBL2218924, “A broad activity screen in support of a chemogenomic map for kinase signalling research and drug discovery” (Biochem J, 2013).

Experiment [1] deals with T1, Muscle, skeletal receptor tyrosine-protein kinase (Homo sapiens) (UniProt O15146).
T1 sequence (whole entry): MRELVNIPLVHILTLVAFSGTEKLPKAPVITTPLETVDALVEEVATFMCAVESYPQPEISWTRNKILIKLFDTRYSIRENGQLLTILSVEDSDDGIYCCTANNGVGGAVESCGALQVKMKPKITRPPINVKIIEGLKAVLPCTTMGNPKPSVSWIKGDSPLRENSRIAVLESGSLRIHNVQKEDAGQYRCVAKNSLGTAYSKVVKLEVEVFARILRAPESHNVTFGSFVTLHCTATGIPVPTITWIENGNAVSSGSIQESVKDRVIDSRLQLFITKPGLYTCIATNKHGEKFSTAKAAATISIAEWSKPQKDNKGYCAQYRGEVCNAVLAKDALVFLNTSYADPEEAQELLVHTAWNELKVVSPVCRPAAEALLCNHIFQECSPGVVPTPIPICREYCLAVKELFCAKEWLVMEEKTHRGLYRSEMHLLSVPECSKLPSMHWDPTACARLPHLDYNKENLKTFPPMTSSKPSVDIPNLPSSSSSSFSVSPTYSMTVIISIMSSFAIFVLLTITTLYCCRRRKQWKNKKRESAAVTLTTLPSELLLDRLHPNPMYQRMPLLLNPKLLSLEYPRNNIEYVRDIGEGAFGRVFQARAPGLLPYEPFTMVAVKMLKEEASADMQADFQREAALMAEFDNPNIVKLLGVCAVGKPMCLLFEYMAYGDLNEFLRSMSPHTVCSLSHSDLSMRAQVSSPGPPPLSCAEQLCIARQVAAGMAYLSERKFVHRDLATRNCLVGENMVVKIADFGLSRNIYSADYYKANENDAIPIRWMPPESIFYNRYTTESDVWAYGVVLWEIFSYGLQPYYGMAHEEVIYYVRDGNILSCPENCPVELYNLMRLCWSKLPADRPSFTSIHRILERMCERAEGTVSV
As to conditions: at 1 µM.

In experiment [2] the target is T1, Muscle, skeletal receptor tyrosine-protein kinase (Homo sapiens). As to conditions: at 10 µM.
For experiment [3], the target named is T2, Serine/threonine-protein kinase Nek2 (Homo sapiens) (UniProt P51955).
T2 sequence (whole entry): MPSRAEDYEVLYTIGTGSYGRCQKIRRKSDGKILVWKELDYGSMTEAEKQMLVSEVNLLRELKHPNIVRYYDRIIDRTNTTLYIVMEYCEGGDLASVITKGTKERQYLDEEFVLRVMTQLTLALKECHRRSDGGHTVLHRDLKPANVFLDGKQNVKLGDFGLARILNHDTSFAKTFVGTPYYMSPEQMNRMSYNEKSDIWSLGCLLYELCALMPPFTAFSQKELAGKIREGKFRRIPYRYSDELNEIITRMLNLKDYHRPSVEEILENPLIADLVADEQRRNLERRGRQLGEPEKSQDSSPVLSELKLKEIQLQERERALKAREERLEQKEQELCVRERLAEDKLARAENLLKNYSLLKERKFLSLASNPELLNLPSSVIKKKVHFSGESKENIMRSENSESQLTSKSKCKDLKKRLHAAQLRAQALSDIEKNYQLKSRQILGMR
As to conditions: at 1 µM.

Experiment [4] deals with T2, Serine/threonine-protein kinase Nek2 (Homo sapiens). As to conditions: at 10 µM.
Experiment [5] has as its target T3, Serine/threonine-protein kinase Nek3 (Homo sapiens) (UniProt P51956).
T3 sequence (whole entry): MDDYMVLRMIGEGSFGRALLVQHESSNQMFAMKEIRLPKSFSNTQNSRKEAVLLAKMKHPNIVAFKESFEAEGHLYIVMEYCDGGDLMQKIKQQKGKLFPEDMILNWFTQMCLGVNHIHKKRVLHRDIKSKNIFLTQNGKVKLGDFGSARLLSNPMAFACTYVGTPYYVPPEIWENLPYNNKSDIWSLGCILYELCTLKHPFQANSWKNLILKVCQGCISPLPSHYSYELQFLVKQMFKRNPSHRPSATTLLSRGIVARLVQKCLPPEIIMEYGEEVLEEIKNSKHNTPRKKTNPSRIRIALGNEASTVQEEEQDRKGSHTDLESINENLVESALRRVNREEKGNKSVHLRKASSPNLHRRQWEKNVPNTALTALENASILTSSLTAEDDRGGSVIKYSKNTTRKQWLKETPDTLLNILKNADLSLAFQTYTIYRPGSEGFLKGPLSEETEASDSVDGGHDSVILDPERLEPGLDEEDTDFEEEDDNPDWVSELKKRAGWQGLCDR
Particulars: at 10 µM.

Experiment [6] has as its target Serine/threonine-protein kinase tousled-like 2 (Homo sapiens) (UniProt Q86UE8). As to conditions: at 1 µM.
The target is the same in experiment [7]. As to conditions: at 10 µM.
Experiment [8] deals with T4, Testis-specific serine/threonine-protein kinase 1 (Homo sapiens) (UniProt Q9BXA7).
T4 sequence (whole entry): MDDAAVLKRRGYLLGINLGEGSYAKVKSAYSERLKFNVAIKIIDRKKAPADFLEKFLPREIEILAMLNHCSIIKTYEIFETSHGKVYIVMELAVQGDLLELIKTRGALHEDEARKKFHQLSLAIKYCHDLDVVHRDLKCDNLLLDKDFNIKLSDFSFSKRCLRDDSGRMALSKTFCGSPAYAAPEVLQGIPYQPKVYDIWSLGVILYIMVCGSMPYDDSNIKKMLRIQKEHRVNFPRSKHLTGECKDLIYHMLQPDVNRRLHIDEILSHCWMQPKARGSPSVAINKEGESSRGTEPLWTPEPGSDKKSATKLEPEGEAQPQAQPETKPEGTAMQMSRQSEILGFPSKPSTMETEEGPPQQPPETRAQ
Particulars: at 1 µM.

The target in experiment [9] is T4, Testis-specific serine/threonine-protein kinase 1 (Homo sapiens). As to conditions: at 10 µM.
Experiment [10] deals with T5, Testis-specific serine/threonine-protein kinase 2 (Homo sapiens) (UniProt Q96PF2).
T5 sequence (whole entry): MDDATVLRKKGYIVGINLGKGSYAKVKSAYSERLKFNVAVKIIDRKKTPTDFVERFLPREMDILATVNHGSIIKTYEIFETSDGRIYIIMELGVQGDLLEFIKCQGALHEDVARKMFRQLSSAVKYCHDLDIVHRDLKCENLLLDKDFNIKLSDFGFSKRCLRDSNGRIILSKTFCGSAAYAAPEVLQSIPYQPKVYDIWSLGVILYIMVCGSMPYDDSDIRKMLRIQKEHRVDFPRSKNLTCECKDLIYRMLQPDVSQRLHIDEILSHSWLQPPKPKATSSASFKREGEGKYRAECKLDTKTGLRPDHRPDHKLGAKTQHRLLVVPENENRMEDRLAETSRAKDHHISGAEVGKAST
As to conditions: at 10 µM.

Experiment [11] deals with T6, Tyrosine-protein kinase Tec (Homo sapiens) (UniProt P42680).
T6 sequence (whole entry): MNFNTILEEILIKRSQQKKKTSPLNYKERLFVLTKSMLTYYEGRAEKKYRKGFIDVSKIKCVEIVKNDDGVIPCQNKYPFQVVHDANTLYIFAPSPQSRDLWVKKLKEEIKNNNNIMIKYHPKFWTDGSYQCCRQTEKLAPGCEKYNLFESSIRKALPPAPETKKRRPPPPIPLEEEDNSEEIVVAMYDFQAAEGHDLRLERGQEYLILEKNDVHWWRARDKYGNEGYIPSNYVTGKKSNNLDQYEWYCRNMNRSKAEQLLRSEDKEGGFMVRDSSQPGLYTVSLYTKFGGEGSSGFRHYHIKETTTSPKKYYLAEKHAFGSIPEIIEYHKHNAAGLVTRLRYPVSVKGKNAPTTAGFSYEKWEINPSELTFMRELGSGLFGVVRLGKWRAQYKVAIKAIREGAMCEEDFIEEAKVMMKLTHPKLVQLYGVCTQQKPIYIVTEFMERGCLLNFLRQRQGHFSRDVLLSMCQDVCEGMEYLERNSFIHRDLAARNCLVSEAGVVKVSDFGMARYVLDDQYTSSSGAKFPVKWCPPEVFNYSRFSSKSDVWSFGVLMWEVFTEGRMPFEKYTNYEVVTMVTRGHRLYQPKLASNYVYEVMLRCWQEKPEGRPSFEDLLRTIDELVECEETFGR
Particulars: at 1 µM.

In experiment [12] the target is T6, Tyrosine-protein kinase Tec (Homo sapiens). As to conditions: at 10 µM.
Experiment [13] concerns the target Angiopoietin-1 receptor (Homo sapiens) (UniProt Q02763). Particulars: at 1 µM.
Experiment [14] shares this target. As to conditions: at 10 µM.
Experiment [15] deals with BDNF/NT-3 growth factors receptor (Homo sapiens) (UniProt Q16620). Particulars: at 1 µM.
Experiment [16] addresses T7, Serine/threonine-protein kinase Nek11 (Homo sapiens) (UniProt Q8NG66).
T7 sequence (whole entry): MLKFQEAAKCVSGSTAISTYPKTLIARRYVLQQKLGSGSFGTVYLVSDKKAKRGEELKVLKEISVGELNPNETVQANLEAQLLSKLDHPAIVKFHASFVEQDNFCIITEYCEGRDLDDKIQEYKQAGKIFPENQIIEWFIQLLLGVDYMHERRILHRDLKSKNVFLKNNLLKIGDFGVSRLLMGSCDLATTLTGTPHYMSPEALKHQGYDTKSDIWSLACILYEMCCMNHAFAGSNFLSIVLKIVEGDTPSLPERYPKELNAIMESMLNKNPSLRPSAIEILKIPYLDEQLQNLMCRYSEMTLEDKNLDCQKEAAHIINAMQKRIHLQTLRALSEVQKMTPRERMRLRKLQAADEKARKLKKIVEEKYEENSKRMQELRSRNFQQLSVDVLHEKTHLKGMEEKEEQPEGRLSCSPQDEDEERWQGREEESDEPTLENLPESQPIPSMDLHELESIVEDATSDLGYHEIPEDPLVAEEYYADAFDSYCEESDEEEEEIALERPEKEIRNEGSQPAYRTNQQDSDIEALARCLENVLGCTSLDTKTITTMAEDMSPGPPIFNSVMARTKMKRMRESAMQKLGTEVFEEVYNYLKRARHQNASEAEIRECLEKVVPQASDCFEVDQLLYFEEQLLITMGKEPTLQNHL
As to conditions: at 1 µM.

Experiment [17] deals with T7, Serine/threonine-protein kinase Nek11 (Homo sapiens). As to conditions: at 10 µM.
Experiment [18] has as its target T3, Serine/threonine-protein kinase Nek3 (Homo sapiens). Particulars: at 1 µM.
In experiment [19] the target is High affinity nerve growth factor receptor (Homo sapiens) (UniProt P04629). Particulars: at 1 µM.
Experiment [20] shares this target. Particulars: at 10 µM.

For orientation: residual activity means the signal under treatment as a percentage of the control signal.

Sequence of BDNF/NT-3 growth factors receptor (Homo sapiens) (Q16620 32-822 limits assumed): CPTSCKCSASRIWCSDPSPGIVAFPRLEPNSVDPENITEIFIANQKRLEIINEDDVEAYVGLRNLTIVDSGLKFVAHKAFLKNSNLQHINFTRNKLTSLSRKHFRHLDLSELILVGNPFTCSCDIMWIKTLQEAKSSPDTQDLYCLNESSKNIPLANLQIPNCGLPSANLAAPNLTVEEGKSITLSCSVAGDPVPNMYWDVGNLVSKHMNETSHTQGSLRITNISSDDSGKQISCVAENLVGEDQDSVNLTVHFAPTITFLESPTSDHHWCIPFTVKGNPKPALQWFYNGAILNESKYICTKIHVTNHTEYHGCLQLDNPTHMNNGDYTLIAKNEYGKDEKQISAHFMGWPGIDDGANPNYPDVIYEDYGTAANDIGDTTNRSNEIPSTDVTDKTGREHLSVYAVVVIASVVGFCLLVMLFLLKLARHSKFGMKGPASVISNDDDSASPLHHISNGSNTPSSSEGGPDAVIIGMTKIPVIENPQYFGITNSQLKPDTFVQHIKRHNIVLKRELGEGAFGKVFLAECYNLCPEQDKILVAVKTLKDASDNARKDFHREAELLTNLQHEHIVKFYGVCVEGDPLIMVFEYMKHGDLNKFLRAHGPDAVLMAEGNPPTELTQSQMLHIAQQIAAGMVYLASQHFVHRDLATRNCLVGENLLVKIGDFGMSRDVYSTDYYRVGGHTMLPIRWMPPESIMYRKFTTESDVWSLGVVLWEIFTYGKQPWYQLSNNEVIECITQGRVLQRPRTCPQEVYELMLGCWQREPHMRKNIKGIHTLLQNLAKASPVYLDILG
Sequence of Angiopoietin-1 receptor (Homo sapiens) (Q02763 whole entry): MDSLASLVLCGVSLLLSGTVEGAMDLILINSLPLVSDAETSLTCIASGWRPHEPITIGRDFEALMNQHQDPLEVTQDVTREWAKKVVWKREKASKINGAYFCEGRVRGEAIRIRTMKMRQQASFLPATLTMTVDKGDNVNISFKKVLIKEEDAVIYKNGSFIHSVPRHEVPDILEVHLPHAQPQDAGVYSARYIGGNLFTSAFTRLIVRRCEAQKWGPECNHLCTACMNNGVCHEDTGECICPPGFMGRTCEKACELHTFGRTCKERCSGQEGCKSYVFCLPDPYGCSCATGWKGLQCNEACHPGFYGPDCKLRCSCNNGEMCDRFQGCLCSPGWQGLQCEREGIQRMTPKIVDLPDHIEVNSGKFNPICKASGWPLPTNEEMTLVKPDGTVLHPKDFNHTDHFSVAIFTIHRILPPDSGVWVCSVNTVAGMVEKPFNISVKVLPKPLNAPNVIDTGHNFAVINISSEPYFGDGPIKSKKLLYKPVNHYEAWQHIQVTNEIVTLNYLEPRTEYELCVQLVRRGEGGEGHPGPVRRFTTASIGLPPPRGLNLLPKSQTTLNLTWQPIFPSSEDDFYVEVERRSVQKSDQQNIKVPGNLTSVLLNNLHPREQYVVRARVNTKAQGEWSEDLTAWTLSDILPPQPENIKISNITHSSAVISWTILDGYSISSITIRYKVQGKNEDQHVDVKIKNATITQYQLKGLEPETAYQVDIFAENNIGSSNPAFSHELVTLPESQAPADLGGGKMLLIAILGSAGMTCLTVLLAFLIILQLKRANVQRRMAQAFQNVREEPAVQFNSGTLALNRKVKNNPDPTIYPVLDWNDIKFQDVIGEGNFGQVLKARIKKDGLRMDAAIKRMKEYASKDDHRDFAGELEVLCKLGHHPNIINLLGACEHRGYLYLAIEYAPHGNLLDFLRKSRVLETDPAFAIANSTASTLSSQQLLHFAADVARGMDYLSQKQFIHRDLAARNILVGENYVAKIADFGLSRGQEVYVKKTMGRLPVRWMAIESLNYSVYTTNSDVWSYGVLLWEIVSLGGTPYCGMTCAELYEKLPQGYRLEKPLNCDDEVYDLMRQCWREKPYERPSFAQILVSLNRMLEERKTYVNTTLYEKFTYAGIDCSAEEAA
Sequence of Serine/threonine-protein kinase tousled-like 2 (Homo sapiens) (Q86UE8 whole entry, looked up): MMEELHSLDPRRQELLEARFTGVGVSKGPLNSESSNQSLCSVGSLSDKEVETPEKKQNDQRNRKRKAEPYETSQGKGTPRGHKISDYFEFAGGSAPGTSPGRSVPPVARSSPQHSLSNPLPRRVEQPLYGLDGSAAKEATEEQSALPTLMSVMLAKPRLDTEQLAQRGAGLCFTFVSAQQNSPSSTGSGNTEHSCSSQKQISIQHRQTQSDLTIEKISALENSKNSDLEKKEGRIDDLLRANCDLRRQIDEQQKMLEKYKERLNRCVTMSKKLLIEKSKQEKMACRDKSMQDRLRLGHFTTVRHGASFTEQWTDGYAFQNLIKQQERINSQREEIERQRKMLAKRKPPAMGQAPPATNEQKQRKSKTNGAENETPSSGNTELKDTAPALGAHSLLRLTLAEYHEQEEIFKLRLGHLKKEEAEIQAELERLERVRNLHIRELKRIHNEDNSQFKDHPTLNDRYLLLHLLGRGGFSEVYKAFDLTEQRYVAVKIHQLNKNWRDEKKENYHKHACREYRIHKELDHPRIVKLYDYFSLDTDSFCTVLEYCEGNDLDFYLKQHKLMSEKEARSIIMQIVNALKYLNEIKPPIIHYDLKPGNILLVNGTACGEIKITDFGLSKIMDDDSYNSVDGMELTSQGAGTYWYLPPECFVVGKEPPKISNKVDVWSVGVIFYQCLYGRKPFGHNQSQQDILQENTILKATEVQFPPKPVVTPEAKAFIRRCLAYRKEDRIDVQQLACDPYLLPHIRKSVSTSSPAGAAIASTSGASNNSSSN
Sequence of High affinity nerve growth factor receptor (Homo sapiens) (P04629 33-796 limits assumed): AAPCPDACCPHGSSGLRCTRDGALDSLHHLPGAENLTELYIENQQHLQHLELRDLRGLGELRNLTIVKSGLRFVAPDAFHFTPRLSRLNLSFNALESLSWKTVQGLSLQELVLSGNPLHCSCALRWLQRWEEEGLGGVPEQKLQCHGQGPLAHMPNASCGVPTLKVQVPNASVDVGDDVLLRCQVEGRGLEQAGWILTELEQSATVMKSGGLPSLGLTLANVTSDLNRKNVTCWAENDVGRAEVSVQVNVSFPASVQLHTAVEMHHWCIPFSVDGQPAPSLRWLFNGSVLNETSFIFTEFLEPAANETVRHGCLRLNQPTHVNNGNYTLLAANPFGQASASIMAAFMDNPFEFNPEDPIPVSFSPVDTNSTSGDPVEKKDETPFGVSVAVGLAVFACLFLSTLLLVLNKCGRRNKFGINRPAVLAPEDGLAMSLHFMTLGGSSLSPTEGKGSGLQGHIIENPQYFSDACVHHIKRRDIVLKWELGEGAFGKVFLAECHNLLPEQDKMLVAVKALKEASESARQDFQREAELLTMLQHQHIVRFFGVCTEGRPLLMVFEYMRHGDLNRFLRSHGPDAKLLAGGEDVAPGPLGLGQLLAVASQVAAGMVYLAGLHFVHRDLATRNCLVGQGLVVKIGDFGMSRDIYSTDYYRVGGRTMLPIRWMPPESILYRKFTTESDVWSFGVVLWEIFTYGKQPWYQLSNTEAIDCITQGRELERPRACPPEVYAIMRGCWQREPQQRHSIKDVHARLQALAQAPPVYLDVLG

Take `CC(=O)c1ccc(N2CCOCC2)cc1O`: the residual activity amounted to 105% in experiment [1]; 81% in [2]; 84% in [3]; 104% in experiment [4]; 77% in experiment [5]; 103% in experiment [6]. The residual activity in experiment [7] worked out at 95%; in [8], 98%; in experiment [9] it was 94%; in experiment [10], 104%; in [11], 104%; in experiment [12], 91%. The residual activity is 79% in experiment [13], 83% in experiment [14] and 84% in experiment [15].
Take `O=C1Nc2ccccc2/C1=C1/Nc2ccccc2/C1=N\OCCC(O)CO` (stereo not drawn): the residual activity in experiment [1] came to 20%; in [2] it was 3%; in experiment [16] it was 41%; in [17], 35%; in experiment [18], 71%; in experiment [6] it was 38%. The residual activity in experiment [7] is 6%; in experiment [8], 75%; in experiment [9], 69%; in experiment [11], 47%; in experiment [12], 8%; in [19], -1%. Moreover, the figures for the residual activity in experiment [20] and in experiment [15] were 0% and -2%, respectively.
Regarding `O=C1Nc2ccc(Br)cc2/C1=C\c1cc2c([nH]1)CCCC2`, the residual activity is 61% in [1]; 50% in experiment [2]; 101% in experiment [4]; 102% in experiment [18]; 97% in experiment [5]; 107% in experiment [6]. Also, the residual activity is 105% in experiment [11]; 110% in experiment [13]; 19% in experiment [19]; 20% in [20]; 48% in [15].
As to `COc1cc2ncnc(Nc3ccc(Oc4ccccc4)cc3)c2cc1OC`, the residual activity was found to be 71% in experiment [1]; 73% in [2]; 100% in [16]; 105% in [17]; 92% in experiment [3]; 96% in [4]. The residual activity stood at 106% in [18]; 97% in [5]; 106% in experiment [6]; 98% in experiment [7]; 95% in experiment [8]; 93% in [9]. The residual activity in experiment [10] turned out to be 111%; in experiment [11], 40%; in experiment [12] it was 10%; in experiment [19] it was 135%; in experiment [20], 82%; in experiment [15] it was 102%.
